# Assay results from PubChem BioAssay (Tox21).
# Results filed as inconclusive are left out. A number with no mark means an inactive call. Calls follow the shape of the dose curve; as a rule, active = well fitted inhibition curve with a large enough effect in the repeat runs; inconclusive = weak or mixed curves; inactive = no such curve, though single readings can be large or run the other way.
# Target: Estrogen receptor (Homo sapiens) (UniProt P03372)
# Test: qHTS assay to identify small molecule antagonists of the estrogen receptor alpha (ER-alpha) signaling pathway using the BG1 cell line in the presence of 0.1 nM 17-beta-estradiol (AID 1259244); also: nearly all actives have a fitted effect of over 50% in size
# Conditions: VM7Luc4E2 (BG1) ERE-luciferase, antagonist mode, 0.1 nM E2, 22 h; series mostly up to 92.4 µM; activity change, negative = inhibition: at the top concentration
# Source text: National Center for Advancing Translational Sciences [NCATS]
# NIH Chemical Genomics Center [NCGC]
# U.S. Environmental Protection Agency [EPA]
# National Institutes of Environmental Health Sciences [NIEHS]
# National Toxicology Program [NTP]
# U.S. Food and Drug Administration [FDA]
# Estrogen receptor (ER), a member of the nuclear hormone receptor plays an important role in development, metabolic homeostasis and reproduction. Two subtypes of ER, ER-alpha and ER-beta, have similar expression patterns with some uniqueness in both types. Endocrine disrupting chemicals (EDCs) and their interactions with steroid hormone receptors like ER causes disruption of normal endocrine function. Therefore, it is important to understand the effect of environmental chemicals in ER signaling pathway. For identifying ER antagonists, VM7Luc4E2 cell line was used to screen against Tox21 compound libraries.
# VM7Luc4E2 cell line (provided by Denison MS, University of California) endogenously express full-length ER-alpha and is stably transfected with a plasmid containing four estrogen responsive elements (ERE) upstream of a luciferase reporter gene. The current screening for identification of ER-alpha inhibitors against Tox21 compound libraries used lower concentration (0.1 nM) of 17beta-Estradiol as a stimulator.
# Tox21 Assay Protocol Summary:
# VM7Luc4E2 cells were cultured in phenol red free assay medium containing 10% charcoal stripped FBS for 5 days prior to the assay. The cells were dispensed at 4,000 cells/well in 4 uL of assay medium into white wall/solid-bottom 1536-well plates (Corning Life Sciences, Corning, NY) using a Multidrop Combi (ThermoFisher Scientific, Waltham, MA) dispenser. After the assay plates were incubated at 37C and 5% CO2 for 24 hr, 23 nL of compounds dissolved in DMSO, positive controls or DMSO only was transferred to the assay plates by a Pintool station (Kalypsys, San Diego, CA). The transfer of compounds was followed by the addition of 1 uL of 0.1 nM (final concentration) agonist (17beta-Estradiol)/assay medium using a Flying Reagent Dispenser (FRD, Aurora Discovery, San Diego, CA). The plates were incubated at 37C and 5% CO2 for 22 hr. For luciferase reporter gene assay, 4 uL of ONE-Glo reagent (Promega Corporation, Madison, WI) was added to each well using the FRD and after 30 min incubation at room temperature luminescence intensity was measured using ViewLux plate reader (PerkinElmer, Shelton, CT).
# % is scaled to controls: 0 for no effect and ±100 for the full control effect.
# Sequence of Estrogen receptor (Homo sapiens) (P03372 whole entry, looked up): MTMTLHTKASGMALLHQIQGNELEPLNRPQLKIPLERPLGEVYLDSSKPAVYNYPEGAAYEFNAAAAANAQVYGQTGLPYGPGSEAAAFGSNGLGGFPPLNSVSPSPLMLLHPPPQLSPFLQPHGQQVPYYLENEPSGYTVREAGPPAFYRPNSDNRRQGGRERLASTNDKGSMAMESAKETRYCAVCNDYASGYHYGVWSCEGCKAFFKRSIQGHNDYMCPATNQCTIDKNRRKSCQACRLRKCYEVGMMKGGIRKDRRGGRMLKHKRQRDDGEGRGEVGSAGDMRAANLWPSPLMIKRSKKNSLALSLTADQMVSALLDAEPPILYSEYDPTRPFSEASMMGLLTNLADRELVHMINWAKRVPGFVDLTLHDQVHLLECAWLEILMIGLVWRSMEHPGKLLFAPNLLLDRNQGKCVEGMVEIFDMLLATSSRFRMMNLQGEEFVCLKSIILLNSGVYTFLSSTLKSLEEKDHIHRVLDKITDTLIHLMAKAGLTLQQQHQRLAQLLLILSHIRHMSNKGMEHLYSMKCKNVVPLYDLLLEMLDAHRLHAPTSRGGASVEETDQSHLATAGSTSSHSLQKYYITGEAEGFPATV
row,SMILES,"activity change, negative = inhibition"
1,CCN(CC#N)c1cccc(C)c1,8.78%
2,CCCCCCCCCCOc1cc2c(=O)c(C(=O)OCC)c[nH]c2cc1OCC,-1.66% [at 8.39 µM]
3,Cc1ncc([C@@H](CCCCCCc2ccc3c(n2)NCCC3)CC(=O)O)cn1,-2.28%
4,CCN1C=CN(C)C1C (stereo not given),1.6%
5,CCOC(=O)OC(C)OC1=C(C(=O)Nc2ccccn2)N(C)S(=O)(=O)c2ccccc21 (stereo not given),0.135% [at 42.5 µM]
6,CC1CCC(CO)CC1 (stereo not given),-0.39%
7,CC(=O)c1ccccc1[N+](=O)[O-],2.94%
8,O=S(=O)(O)c1cccc(S(=O)(=O)O)c1,6.27%
9,CCCCCCC1CCC(=O)O1 (stereo not given),13.3%
10,CC1=CC(=O)[C@H]2C[C@@H]1C2(C)C,3.53%
11,CC(C)=CCC/C(C)=C/C#N,5.51%
12,CC(C)(C)OC(=O)c1cccc(N)c1,82.4%
13,CCCCS(=O)(=O)N[C@@H](Cc1ccc(OCCCCC2CCNCC2)cc1)C(=O)O,4.93% [at 42.5 µM]
14,CC(=O)C1CCCCC1=O (stereo not given),-4.74%
15,C=CCOCC(O)CO (stereo not given),2.21%
16,CC(=O)Oc1cccc(C)c1,3.74% [at 42.5 µM]
17,CCCOC(=O)CC,8.56%
18,CC(C)(CCC(=O)O)C(=O)O,5.12%
19,Cc1ccc(-c2ccccc2C#N)cc1,9.16% [at 42.5 µM]
20,C=C[Si](OC(C)=O)(OC(C)=O)OC(C)=O,1.62%

row,SMILES,"activity change, negative = inhibition"
1,O=C(O)CC(C(=O)O)S(=O)(=O)O (stereo not given),0.835%
2,CO[C@@]1(NC(=O)CSC[C@@H](N)C(=O)O)C(=O)N2C(C(=O)O)=C(CSc3nnnn3C)CS[C@@H]21,10.5% [at 42.5 µM]
3,OCCCCCO,10.1%
4,CC1=NN(c2cccc(S(=O)(=O)O)c2)C(=O)C1,-7.72%
5,C=CC(C)(CCC=C(C)C)OC(=O)CC (stereo not given),6.53%
6,[O-][n+]1cccc(CO)c1,9.05% [at 42.5 µM]
7,CCCCCCCCCC[N+](C)(C)[O-],-8.41%
8,Cc1ncc(COP(=O)(O)O)c(C=O)c1O,-2.99% [at 42.5 µM]
9,CN(C)CCCN(C)CCCN(C)C,-0.692%
10,CC1OC1C1CCC2(C)OC2C1 (stereo not given),8.98%
11,C=CC(=O)OCCCl,-27.5%
12,CC(C)(C)c1ccc(-c2ccc(C(C)(C)C)cc2)cc1,4.91%
13,O=C(O)c1cn(C2CC2)c2cc(N3CCNCC3)c(F)cc2c1=O,-8.94% [at 42.5 µM]
14,CCCC[N+](C)(CCCC)CCCC,8.01%
15,CCCCN(CCC(=O)OCC)C(C)=O,1.16%
16,C[N+]1(C)CCCC(OC(=O)C(O)(c2ccccc2)c2ccccc2)C1 (stereo not given),-0.145% [at 42.5 µM]
17,CC(C)(C)C(=O)c1ccccc1,-1.06%
18,CC(=O)c1cnccn1,0.633%
19,O=C(O)CCCC[P+](c1ccccc1)(c1ccccc1)c1ccccc1,5.12% [at 42.5 µM]
20,CCC1C(=O)OCC1Cc1cncn1C (stereo not given),2.86% [at 42.5 µM]
